Shown is part of a subset that was picked to be rich in hits.
ALOX12 inh – Primary qHTS assay for inhibitors of human arachidonate 12S-lipoxygenase (ALOX12): Round 2 | Polyunsaturated fatty acid lipoxygenase ALOX12 (Homo sapiens), P18054 | purified 12hLO, xylenol orange hydroperoxide absorbance | Potency, µM (top dose mostly 108 µM), most hits filed as inhibitors | actives 1.1% (n = 580,000)
Target sequence (P18054 whole entry, looked up): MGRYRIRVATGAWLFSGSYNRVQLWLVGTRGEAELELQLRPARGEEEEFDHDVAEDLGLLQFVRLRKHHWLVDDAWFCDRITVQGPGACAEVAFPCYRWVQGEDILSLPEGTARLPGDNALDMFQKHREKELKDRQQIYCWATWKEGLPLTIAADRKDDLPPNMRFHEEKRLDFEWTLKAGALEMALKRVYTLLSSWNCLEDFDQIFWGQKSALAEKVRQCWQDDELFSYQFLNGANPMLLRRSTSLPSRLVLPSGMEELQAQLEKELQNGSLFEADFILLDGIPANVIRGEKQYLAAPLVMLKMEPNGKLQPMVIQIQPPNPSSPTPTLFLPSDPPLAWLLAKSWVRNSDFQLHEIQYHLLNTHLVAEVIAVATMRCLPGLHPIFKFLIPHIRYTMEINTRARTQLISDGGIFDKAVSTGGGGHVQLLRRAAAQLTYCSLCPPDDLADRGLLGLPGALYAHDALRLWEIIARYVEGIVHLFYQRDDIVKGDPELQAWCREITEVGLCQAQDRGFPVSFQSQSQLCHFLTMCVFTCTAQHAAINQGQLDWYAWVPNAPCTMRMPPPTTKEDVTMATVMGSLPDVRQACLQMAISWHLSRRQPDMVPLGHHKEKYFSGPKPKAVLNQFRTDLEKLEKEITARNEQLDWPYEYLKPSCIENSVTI
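Purified human 12hLO at 150 nM in 25 mM Hepes, 0.01% Triton X-100, pH 7.0, preincubated 15 min at room temperature with compound. Reaction started with 40 uM arachidonic acid, 30 min at room temperature. Hydroperoxide measured by Fe-xylenol orange, 573/405 nm absorbance ratio.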
IL-1B inflam inh – qHTS for Inhibitors of Inflammasome Signaling: IL-1-beta AlphaLISA Primary Screen; THP-1 LPS/ATP IL-1B secretion, AlphaLISA, 16 h; hits give low values; activity change, % at 57.5 µM; actives 4.7% (n = 360,000); AID 743279, 2014; in the data active = activity change below about -50%; inconclusive = mostly about -30% to -49%
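Secreted IL-1B measured by AlphaLISA bead assay after 16 h compound exposure of THP-1 cells; compounds (final up to 57.5 uM) added 1 h before LPS (250 ng/mL) and ATP (1.25 mM) stimulation; lower signal means less secretion.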
HT1080 IDH1KD tx – qHTS for induction of synthetic lethality in tumor cells producing 2HG: qHTS for the HT-1080-IDH1KD cell line; HT-1080 IDH1 knockdown viability, ATP luminescence, 48 h; Potency, µM (highest dose often 46.1 µM), usual class: cytotoxic; actives 2% (n = 360,000); AID 686971, 2013
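Cytotoxicity counter-line: IDH1KD HT-1080, 48 h, CellTiter-Glo. Curves classed by r2, magnitude and activity.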
TDP1 cell CPT – qHTS for Inhibitors of human tyrosyl-DNA phosphodiesterase 1 (TDP1): qHTS in cells in presence of CPT; Potency, µM (highest dose often 46.2 µM), actives largely listed as inhibitors; AID 686979, 2013; chicken DT40 Tdp1-/-;hTDP1 cells + 20 nM CPT, ATP luminescence, 48 h; actives 12% (n = 420,000); note: nearly all actives have a fitted effect of over 55% in size
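Chicken DT40 Tdp1-/- cells complemented with human TDP1, 400 cells/well, exposed to compounds plus 20 nM camptothecin for at least 48 h at 37 C; viability read as ATP content by CellTiter-Glo luminescence.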
DT40 TDP1 no CPT – qHTS for Inhibitors of human tyrosyl-DNA phosphodiesterase 1 (TDP1): qHTS in cells in absence of CPT. actives 15% (n = 420,000). Potency, µM (titrated, usually from 46.2 µM), usual class: inhibitors. DT40 Tdp1-/- hTDP1 cells, no CPT, ATP luminescence, 48 h; note: nearly all actives have a fitted effect of over 55% in size
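Stably hTDP1-transfected Tdp1-null chicken DT40 cells were treated with library compounds minus camptothecin and grown for at least 48 hr at 37 °C, after which cellular ATP was quantified by luminescence.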
HT1080-NT tox – qHTS for induction of synthetic lethality in tumor cells producing 2HG: qHTS for the HT-1080-NT fibrosarcoma cell line; HT-1080-NT fibrosarcoma viability, CellTiter-Glo ATP luminescence, 48 h; Potency, µM (doses to about 46.1 µM), usual class: cytotoxic; actives 1.6% (n = 360,000); AID 686970, 2013;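 note: NT is the 2HG producing partner of a matched IDH1 knockdown line; nearly all actives have a fitted effect of over 55% in size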
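Viability of the 2HG-overproducing fibrosarcoma line after 48 hours of compound exposure at 37 degrees C was determined by luminescence with CellTiter-Glo, and concentration-effect curves were then fitted and categorized.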
Of the large screens only hits and unclear results are named; the others gave an inactive call. Unless noted, calls come from the whole dose curve; as a rule, active = well fitted curve in the direction sought with a large enough effect; inconclusive = small, poorly fitted or top-dose-only effect, or another doubt; inactive = no such curve, though single readings can be large; an effect the other way counts as inactive or inconclusive.

COCCCN(CCOC)C(=O)c1cc2ccccc2c(OC)n1	none (no result: IL-1B inflam inh, HT1080 IDH1KD tx, TDP1 cell CPT, DT40 TDP1 no CPT, HT1080-NT tox)
Oc1ccc(O)c(C=NNC(=S)NC2CC3CC2C2C=CCC32)c1 (configuration not stated)	ALOX12 inh inconclusive, TDP1 cell CPT 18µM, DT40 TDP1 no CPT inconclusive
C/C=C/c1c(F)c(F)c(Oc2ccc(C(=O)O)cc2)c(F)c1F	HT1080-NT tox 16µM
COc1ccc(/C=C2\SC(=S)N(N3CCOCC3)C2=O)c(OC)c1	DT40 TDP1 no CPT 16µM
COc1ccc(-c2nc3cnc(N4CCN(C)CC4)nc3n(CCC#N)c2=O)cc1	ALOX12 inh inconclusive, DT40 TDP1 no CPT 23.1µM (no result: IL-1B inflam inh, HT1080 IDH1KD tx, HT1080-NT tox)
Cc1cc(/C=N/O)c(C)n1-c1ccc(Br)cc1	DT40 TDP1 no CPT inconclusive
CCC(=O)OC1(C)C(=O)C2=COC(c3ccc(OC)cc3)=CC2=C(Br)C1=O (configuration not stated)	ALOX12 inh 50.1µM
Cc1nc2ccccc2n2c(-c3ccccc3)c3c(=O)n(C)c(=O)n(C)c3c12	TDP1 cell CPT inconclusive, DT40 TDP1 no CPT 15µM
COC(=O)c1ccc(CN2CCCC(CNC(=O)Cc3ccc(OC)cc3)C2)cc1 (configuration not stated)	none
COc1ccc(/C=N\Nc2ccccn2)c(OC)c1	none
O=C(COc1ccccc1Cl)Nc1ccccc1C(=O)N1CCCCC1	TDP1 cell CPT inconclusive, DT40 TDP1 no CPT 16µM
CCCCOC(=O)c1nc2ccccc2nc1NCc1ccccc1	none (no result: IL-1B inflam inh, HT1080 IDH1KD tx, TDP1 cell CPT, DT40 TDP1 no CPT, HT1080-NT tox)
COc1ccc2[nH]cc(CCNc3nc(-c4ccc(C(=O)N(C)C)cc4)nc4ccccc34)c2c1	ALOX12 inh inconclusive, TDP1 cell CPT 21µM, DT40 TDP1 no CPT 7.3µM (no result: IL-1B inflam inh, HT1080 IDH1KD tx, HT1080-NT tox)
Cc1cccc(N2C(=O)N(Cc3cc(=O)n4ccccc4n3)c3ccccc3S2(=O)=O)c1	ALOX12 inh inconclusive, TDP1 cell CPT inconclusive, DT40 TDP1 no CPT 26µM (no result: IL-1B inflam inh, HT1080 IDH1KD tx, HT1080-NT tox)
COC(=O)c1ccc(C)c(NS(=O)(=O)c2ccc3ccccc3c2)c1	none (no result: IL-1B inflam inh, HT1080 IDH1KD tx, TDP1 cell CPT, DT40 TDP1 no CPT, HT1080-NT tox)
Cc1nnc(N/N=C/c2c(Cl)cccc2Cl)n1N	IL-1B inflam inh -104.6
Cc1nocc1C(=O)N1CCCn2ccnc2C1c1cnn(C)c1 (configuration not stated)	none (no result: IL-1B inflam inh, HT1080 IDH1KD tx, TDP1 cell CPT, DT40 TDP1 no CPT, HT1080-NT tox)
Cc1[nH]c2ccccc2c1C(=O)OC(C)C(N)=O (configuration not stated)	none (no result: IL-1B inflam inh, HT1080 IDH1KD tx, TDP1 cell CPT, DT40 TDP1 no CPT, HT1080-NT tox)
CCC(Oc1ccccc1)C(=O)Nc1ccc(OCc2cc(=O)n3ccc(C)cc3n2)cc1 (configuration not stated)	TDP1 cell CPT inconclusive, DT40 TDP1 no CPT 18µM (no result: IL-1B inflam inh, HT1080 IDH1KD tx, HT1080-NT tox)
CCc1cccc(CC)c1NC(=O)c1c(C)oc2ccc(O)c(CN3CCOCC3)c12	TDP1 cell CPT inconclusive, DT40 TDP1 no CPT inconclusive (no result: IL-1B inflam inh, HT1080 IDH1KD tx, HT1080-NT tox)
CCc1ccccc1NC(=O)CNC(=O)Cn1c(=O)n(CC)c2ccccc21	none (no result: IL-1B inflam inh, HT1080 IDH1KD tx, TDP1 cell CPT, DT40 TDP1 no CPT, HT1080-NT tox)
